Data as given in PubChem BioAssay (NCATS).
Records with an inconclusive call do not appear. Where a call stands in place of a potency, no number is given. Activity calls are given as the source filed them. Calls follow the shape of the dose curve; as a rule, active = well fitted curve in the direction sought with a large enough effect; inconclusive = small, poorly fitted or top-dose-only effect, or another doubt; inactive = no such curve, though single readings can be large; an effect the other way counts as inactive or inconclusive.

Tested on: not listed separately
Test: Cellular Toxicity (caspase-3) BJ (AID 658)
Conditions: BJ fibroblasts, luminescence, normalized: DMSO 0%, staurosporine 100%; series mostly up to 91.7 µM
Method in brief: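 Plated BJ cells (1000/well) rested 5 hr, received compound for 16 hr at 37 °C, then Caspase-Glo 3/7 reagent for 1 hr at room temperature before luminescence reading.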

Structure (SMILES) | outcome
C=C(C)[C@H]1CC=C(C)C(=O)C1 | inactive
C=CC(C)(O)CCC=C(C)C (configuration not stated) | inactive
COS(C)(=O)=O | inactive

Tested on: not listed separately
Test: Cellular Toxicity (caspase-3) MRC-5 (AID 659)
Conditions: MRC-5 cells, luminescence, normalized: DMSO 0%, 10 µM staurosporine 100%; series mostly up to 91.7 µM
Method in brief: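 Apoptosis readout in MRC-5 cells: luciferase light generated after caspase 3/7 cleaves a peptide-aminoluciferin substrate, measured post 16 hr compound incubation at 37 °C.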

Structure (SMILES) | outcome
C=C(C)[C@H]1CC=C(C)C(=O)C1 | inactive
C=CC(C)(O)CCC=C(C)C (configuration not stated) | inactive
COS(C)(=O)=O | inactive

Tested on: not listed separately
Test: Cellular Toxicity (caspase-3) Mesangial (AID 660);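 also: combined caspase 3 and 7 activity read by Caspase-Glo luminescence; cells exposed to compound for 16 h before the caspase read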
Conditions: mesangial cells, normalized: DMSO 0%, 100 µM tamoxifen 100%; series mostly up to 91.7 µM
Method in brief: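 Seed cells derived from normal human renal glomeruli, incubate 5 h, add compounds across concentrations and incubate 16 h at 37 °C. Caspase 3/7 activation is then quantified by luciferase light, with AC50 derived by Hill modeling.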

Structure (SMILES) | outcome
C=C(C)[C@H]1CC=C(C)C(=O)C1 | inactive
C=CC(C)(O)CCC=C(C)C (configuration not stated) | inactive
COS(C)(=O)=O | inactive

Tested on: not listed separately
Test: Cellular Toxicity (caspase-3) SK-N-SH (AID 661)
Conditions: SK-N-SH caspase-3 activation, qHTS, DMSO as zero, staurosporine as full; series mostly up to 91.7 µM
Method in brief: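 Cells were seeded and incubated 5 hr at 37 °C, dosed with compound over a concentration range for 16 hr, then given Caspase-Glo 3/7 reagent for 1 hr at room temperature before luminescence reading.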

Structure (SMILES) | outcome
C=C(C)[C@H]1CC=C(C)C(=O)C1 | inactive
C=CC(C)(O)CCC=C(C)C (configuration not stated) | inactive
COS(C)(=O)=O | inactive

Tested on: not listed separately
Test: Cellular Toxicity (caspase-3) H-4-II-E (AID 663);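 also: cells exposed to compound for 16 hr before readout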
Conditions: H-4-II-E rat hepatoma, scaled: DMSO 0%, 100 µM tamoxifen 100%; series mostly up to 92.2 µM
Method in brief: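 Caspase 3/7 activation measured in H-4-II-E cells in complete culture medium after 16 hr treatment at 37 °C, using luciferase-coupled substrate readout; AC50 values come from Hill-equation fits of normalized concentration-response data.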

Structure (SMILES) | outcome
C=C(C)[C@H]1CC=C(C)C(=O)C1 | inactive
C=CC(C)(O)CCC=C(C)C (configuration not stated) | inactive
COS(C)(=O)=O | inactive

Tested on: not listed separately
Test: Cellular Toxicity (caspase-3) Hek293 (AID 664);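 also: cells exposed to compound for 16 h at 37 °C before readout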
Conditions: HEK293 caspase-3 activation, DMSO = 0%, 100 µM tamoxifen = 100%; series mostly up to 92.2 µM
Method in brief: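 qHTS, HEK293 (human embryonic kidney), 16 h cpd exposure in complete medium. Caspase-3/7 activation = luminescence increase; normalized to DMSO/100 uM tamoxifen; Hill-fit AC50.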

Structure (SMILES) | outcome
C=C(C)[C@H]1CC=C(C)C(=O)C1 | inactive
C=CC(C)(O)CCC=C(C)C (configuration not stated) | inactive
COS(C)(=O)=O | inactive

Tested on: not listed separately
Test: Cellular Toxicity (caspase-3) N2a (AID 665);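 also: compound exposure lasted 16 h at 37 °C before readout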
Conditions: N2a cells, luminescence, normalized: DMSO 0%, 10 µM staurosporine 100%; series mostly up to 92.2 µM
Method in brief: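 Caspase-3/7 activation, measured as increased luminescence from aminoluciferin release, is quantified in mouse N2a cells exposed to compounds for 16 h. Values are normalized to DMSO and 10 uM staurosporine, with AC50 derived by Hill modelling.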

Structure (SMILES) | outcome
C=C(C)[C@H]1CC=C(C)C(=O)C1 | inactive
C=CC(C)(O)CCC=C(C)C (configuration not stated) | inactive
COS(C)(=O)=O | inactive

Tested on: not listed separately
Test: Cellular Toxicity (caspase-3) NIH 3T3 (AID 666)
Conditions: NIH 3T3 caspase-3 activation, apoptosis/toxicity, 0% DMSO, 100% is 100 µM tamoxifen; series mostly up to 92.2 µM
Method in brief: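 Cells were plated at 1000 per well and incubated 5 hr at 37°C, then compound was added for 16 hr. Caspase-Glo 3/7 reagent followed for 20 min at room temperature before luminescence was read.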

Structure (SMILES) | outcome
C=C(C)[C@H]1CC=C(C)C(=O)C1 | inactive
C=CC(C)(O)CCC=C(C)C (configuration not stated) | inactive
COS(C)(=O)=O | inactive

Tested on: not listed separately
Test: Cellular Toxicity (caspase-3) Renal Proximal Tubule (AID 667);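 also: cells exposed to compound for 16 hours at 37 °C before detection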
Conditions: renal proximal tubule cells, primary cells freshly taken from rat, solvent-only wells 0%, staurosporine 100%; series mostly up to 91.7 µM
Method in brief: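 Luminescent caspase 3/7 signal from peptide-aminoluciferin cleavage measures apoptosis in freshly isolated rat kidney proximal tubule cells after 16 h compound exposure. Concentration-response data are normalized to DMSO and 10 uM staurosporine, and AC50 values come from Hill equation fits.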

Structure (SMILES) | outcome
C=C(C)[C@H]1CC=C(C)C(=O)C1 | inactive
C=CC(C)(O)CCC=C(C)C (configuration not stated) | inactive
COS(C)(=O)=O | inactive

Molecular target: Cytochrome P450 3A4 (Homo sapiens) (UniProt P08684)
Test: qHTS Assay for Inhibitors and Substrates of Cytochrome P450 3A4 (AID 884); also: nearly all actives have a fitted effect of over 50% in size; also: potency is read from the fitted curve at half-maximal effect
Conditions: recombinant CYP3A4, Luciferin-PPXE luminescence; series mostly up to 57.1 µM
Method in brief: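 Luminescent readout of luciferin produced by CYP3A4 (20 nM) dealkylation of Luciferin-PPXE, 25 uM (its KM). NADPH-driven reaction ran 60 min at RT after 10 min compound preincubation; data scaled to 57 uM ketoconazole as 100% inhibition.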

Chain of Cytochrome P450 3A4 (Homo sapiens) (P08684 whole entry, looked up): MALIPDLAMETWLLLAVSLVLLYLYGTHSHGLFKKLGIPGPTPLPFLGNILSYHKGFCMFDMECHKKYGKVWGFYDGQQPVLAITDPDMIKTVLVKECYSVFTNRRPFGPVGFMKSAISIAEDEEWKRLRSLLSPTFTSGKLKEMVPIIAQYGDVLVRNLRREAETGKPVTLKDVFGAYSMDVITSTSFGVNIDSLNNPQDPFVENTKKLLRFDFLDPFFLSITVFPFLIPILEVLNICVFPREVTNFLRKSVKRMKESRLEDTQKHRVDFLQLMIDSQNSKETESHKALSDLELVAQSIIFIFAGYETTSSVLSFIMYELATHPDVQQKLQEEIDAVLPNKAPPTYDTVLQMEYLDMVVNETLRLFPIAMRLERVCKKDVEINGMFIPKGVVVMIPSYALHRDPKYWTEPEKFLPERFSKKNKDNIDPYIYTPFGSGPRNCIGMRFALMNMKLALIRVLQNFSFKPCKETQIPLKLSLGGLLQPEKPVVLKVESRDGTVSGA

Structure (SMILES) | Potency
C=C(C)[C@H]1CC=C(C)C(=O)C1 | inactive
Cc1ccccc1-c1ccc2ncnc(N3CCN(C)CC3)c2c1 | 3.98 µM (active)
C[N+](C)(C)CC(O)CC(=O)O (configuration not stated) | inactive
C=CC(C)(O)CCC=C(C)C (configuration not stated) | inactive
O=c1cc(-c2ccc(O)cc2)oc2cc(O[C@H]3OC(CO)C(O)C(O)C3O)cc(O)c12 (some centres not stated) | inactive
O=C(/C=C/c1ccc(O)c(O)c1)OC(Cc1ccc(O)c(O)c1)C(=O)O (configuration not stated) | inactive
C=C[C@](C)(O)CCC=C(C)C | inactive
COc1ccccc1CNc1ncnc2ccc(-c3cccc(C#N)c3)cc12 | 7.94 µM (active)
CC(C)N1CCN(c2ccc(OC[C@@H]3CO[C@@](Cn4cncn4)(c4ccc(Cl)cc4Cl)O3)cc2)CC1 | 1.58 µM (active)
C=C(NC(=O)C(=C)NC(=O)c1csc(C2=NC3c4csc(n4)C4NC(=O)c5csc(n5)C(C(C)(O)C(C)O)NC(=O)C5CSC(=N5)C(=CC)NC(=O)C(C(C)O)NC(=O)c5csc(n5)C3(CC2)NC(=O)C(C)NC(=O)C(=C)NC(=O)C(C)NC(=O)C(C(C)CC)NC2C=Cc3c(C(C)O)cc(nc3C2O)C(=O)OC4C)n1)C(N)=O (configuration not stated) | inactive
COS(C)(=O)=O | inactive
CC(C)(S)[C@H](N)C(=O)O | inactive
O=c1ccc2ccc(O)cc2o1 | inactive
FC(F)(F)c1ccccc1-c1ccc2ncnc(NCc3cccs3)c2c1 | 5.01 µM (active)
CN1C(CC(=O)c2ccccc2)CCCC1CC(O)c1ccccc1 (configuration not stated) | inactive
COc1ccc2ccc(=O)oc2c1 | inactive
Cc1cnc(CNc2ncnc3ccc(-c4ccccc4C(F)(F)F)cc23)cn1 | 2 µM (active)
O=C(Cc1cccs1)NC1C(=O)N2C(C(=O)[O-])=C(C[n+]3ccccc3)CSC12 (configuration not stated) | inactive

Molecular target: Cytochrome P450 3A4 (Homo sapiens) (UniProt P08684)
Test: qHTS Assay for Activators of Cytochrome P450 3A4 (AID 885); also: nearly all actives have a fitted effect of over 65% in size
Conditions: recombinant CYP3A4, Luciferin-PPXE luminescence, 60 min; series mostly up to 57.1 µM
Method in brief: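 Luminescent readout of luciferin formed from 25 uM Luciferin-PPXE (KM level) by 20 nM CYP3A4 in 200 mM KPO4, with 60 min NADPH-driven reaction at room temperature after 10 min compound exposure. Ketoconazole (57 uM) defined 100% inhibition.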

Structure (SMILES) | Potency
COc1cccc(Cn2c(=O)cnc3cnc(N4CCN(C)CC4)nc32)c1 | inactive
N#Cc1cccc(-c2ccc3ncnc(NCc4ccccc4)c3c2)c1 | inactive
COc1ncc2nc(-c3cccs3)c(=O)n(C)c2n1 | inactive
Cc1ccccc1-c1ccc2ncnc(N3CCN(C)CC3)c2c1 | inactive
Oc1ccc2c(c1)OCC1(O)Cc3cc(O)c(O)cc3C21 (configuration not stated) | inactive
COc1ccccc1-c1ccc2ncnc(Nc3ccccc3)c2c1 | inactive
COc1ccccc1CNc1ncnc2ccc(-c3cccc(C#N)c3)cc12 | inactive
COc1ccccc1CNc1cc(-c2cccc(C#N)c2)ncn1 | inactive
CC(C)N1CCN(c2ccc(OC[C@@H]3CO[C@@](Cn4cncn4)(c4ccc(Cl)cc4Cl)O3)cc2)CC1 | inactive
NC(Cc1c[nH]c2ccccc12)C(=O)O (configuration not stated) | inactive
COc1cc2c(cc1OC)C1Cc3ccc(OC)c(OC)c3CN1CC2 (configuration not stated) | inactive
FC(F)(F)c1ccccc1-c1ccc2ncnc(N3CCOCC3)c2c1 | inactive
COc1ccccc1-c1ccc2ncnc(NCCN3CCOCC3)c2c1 | inactive
FC(F)(F)c1ccccc1-c1ccc2ncnc(NCc3cccs3)c2c1 | inactive
Cc1cnc(CNc2ncnc3ccc(-c4ccccc4C(F)(F)F)cc23)cn1 | inactive
CN1CCN(c2ccnc(-c3ccc(N(C)C)cc3)n2)CC1 | inactive

Molecular target: Cytochrome P450 2C19 (Homo sapiens) (UniProt P33261)
Test: qHTS Assay for Inhibitors and Substrates of Cytochrome P450 2C19 (AID 899); also: potency is read from the fitted curve at half-maximal effect; nearly all actives have a fitted effect of over 60% in size
Conditions: recombinant CYP2C19, luciferin-H EGE luminescence; series mostly up to 57.1 µM
Method in brief: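 NADPH-dependent conversion of Luciferin-H EGE (10uM, at KM) by 5nM enzyme in 50mM KPO4, 60 min at 37C following 10 min compound preincubation. Stopped with luciferin detection buffer; luminescence read after 20 min.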

Chain of Cytochrome P450 2C19 (Homo sapiens) (P33261 whole entry, looked up): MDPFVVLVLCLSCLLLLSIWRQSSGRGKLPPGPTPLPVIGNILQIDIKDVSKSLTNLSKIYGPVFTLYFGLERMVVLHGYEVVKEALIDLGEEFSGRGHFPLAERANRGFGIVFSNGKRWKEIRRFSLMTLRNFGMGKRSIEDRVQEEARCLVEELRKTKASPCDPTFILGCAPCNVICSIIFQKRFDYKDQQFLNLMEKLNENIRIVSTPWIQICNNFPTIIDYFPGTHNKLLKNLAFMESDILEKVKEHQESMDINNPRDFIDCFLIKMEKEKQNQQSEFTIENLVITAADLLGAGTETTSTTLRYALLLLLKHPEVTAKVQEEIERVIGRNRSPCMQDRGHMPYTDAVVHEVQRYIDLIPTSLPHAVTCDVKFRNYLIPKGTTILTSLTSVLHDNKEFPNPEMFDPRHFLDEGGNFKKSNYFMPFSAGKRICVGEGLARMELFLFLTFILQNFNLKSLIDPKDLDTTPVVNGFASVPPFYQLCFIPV

Structure (SMILES) | Potency
COc1ccccc1-c1ccc2ncnc(Nc3ccccc3)c2c1 | 5.01 µM (active)
COc1ccccc1CNc1ncnc2ccc(-c3cccc(C#N)c3)cc12 | 5.01 µM (active)
FC(F)(F)c1ccccc1-c1ccc2ncnc(N3CCOCC3)c2c1 | 0.631 µM (active)
FC(F)(F)c1ccccc1-c1ccc2ncnc(NCc3cccs3)c2c1 | 3.16 µM (active)

Tested on: not listed separately
Test: Confirmation and Secondary Assay for Modulators of Hemoglobin Beta Chain Splicing at IVS2 654 locus (AID 910);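 also: per-well total GFP intensity by laser scanning cytometry after 2-day treatment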
Conditions: HeLa EGFP-654 splicing reporter, GFP fluorescence, 48 h; series mostly up to 38.3 µM
Method in brief: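 HeLa cells stably carrying EGFP interrupted by mutant beta-globin IVS2-654 intron (CMV-driven) were treated with compound for 2 days at 37C; corrected splicing was scored as total peak GFP intensity per well (488 nm excitation, 500-520 nm emission).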

Structure (SMILES) | Potency
Oc1ccc2c(c1)OCC1(O)Cc3cc(O)c(O)cc3C21 (configuration not stated) | inactive
C[N+](C)(C)CC(O)CC(=O)O (configuration not stated) | inactive
O=C(/C=C/c1ccc(O)c(O)c1)OC(Cc1ccc(O)c(O)c1)C(=O)O (configuration not stated) | inactive
C=C[C@](C)(O)CCC=C(C)C | inactive
CC1(C)SC2C(NC(=O)Cc3ccccc3)C(=O)N2C1C(=O)O (configuration not stated) | inactive
C=C(NC(=O)C(=C)NC(=O)c1csc(C2=NC3c4csc(n4)C4NC(=O)c5csc(n5)C(C(C)(O)C(C)O)NC(=O)C5CSC(=N5)C(=CC)NC(=O)C(C(C)O)NC(=O)c5csc(n5)C3(CC2)NC(=O)C(C)NC(=O)C(=C)NC(=O)C(C)NC(=O)C(C(C)CC)NC2C=Cc3c(C(C)O)cc(nc3C2O)C(=O)OC4C)n1)C(N)=O (configuration not stated) | inactive
COS(C)(=O)=O | inactive
COc1cc2c(cc1OC)C1Cc3ccc(OC)c(OC)c3CN1CC2 (configuration not stated) | inactive
O=c1ccc2ccc(O)cc2o1 | inactive
CN1C(CC(=O)c2ccccc2)CCCC1CC(O)c1ccccc1 (configuration not stated) | inactive
COc1ccc2ccc(=O)oc2c1 | inactive
O=C(Cc1cccs1)NC1C(=O)N2C(C(=O)[O-])=C(C[n+]3ccccc3)CSC12 (configuration not stated) | inactive
